Source: PubChem BioAssay (NCATS)
Results filed as inconclusive are left out. Activity calls are given as the source filed them. Calls come from the whole dose curve; as a rule, active = well fitted cell-killing curve with a large enough effect; inconclusive = small, poorly fitted or top-dose-only effect, or effect the other way; inactive = flat fitted curve, though single readings scatter. Where a SMILES comes first, the peptide text is derived from it. The star is where a group is joined. βNA = c1ccc2cc(N*)ccc2c1; Cbz = O=C(OCc1ccccc1)*

Columns and labels:
Test in all cases: Primary qHTS to identify gynecologic anti-cancer compounds using libraries of approved drugs and bioactive compounds (AID 1345084); note: nearly all actives have a fitted effect of over 55% in size
Details in all cases: Gynecologic cancer cell panel viability, ATPlite luminescence, 48 h; series mostly up to 57.5 µM
OV90 = test system: OV90
Summary of the method: (§1)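 Luminescence from the ATPlite ATP-monitoring reagent indicates viable cell number; lower signal means cytotoxicity. Cells received compound 16 h after seeding and were exposed for 48 h across five concentrations.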

PA-1 = test system: PA-1
Summary of the method: as §1

SKOV3 = test system: SKOV3
Summary of the method: as §1

Tov-21-G = test system: Tov-21-G
Summary of the method: as §1

Tov112D = test system: Tov112D
Summary of the method: as §1

Measured: Potency

CC1(C)CC[C@]2(C(=O)O[C@@H]3O[C@H](CO)[C@@H](O)[C@H](O)[C@H]3O)CC[C@]3(C)C(=CCC4[C@@]5(C)C[C@@H](O)[C@H](O)[C@@](C)(CO)C5[C@H](O)C[C@]43C)C2C1 (stereo not given in full)
inactive: all assays above

C/C(=C\C1CCC(C)C2CCC3(C)OC123)C(=O)O (stereo not given)
inactive: all assays above

COc1cc(CCCO)ccc1O[C@@H]1O[C@H](CO)[C@@H](O)[C@H](O)[C@H]1O
inactive: all assays above

Cc1cccc(NC(=O)CN2CCC(c3ccccn3)CC2)c1
inactive: all assays above

CC1C(O)C(O)C2C(C(=O)OCCc3ccc(O)cc3)=COC(O[C@@H]3O[C@H](CO)[C@@H](O)[C@H](O)[C@H]3O)C12 (stereo not given in full)
inactive: all assays above

CC(C)=CCC(O)[C@](C)(O)C1[C@H](O)C[C@@]2(C)C3CC=C4C(C[C@H](O)[C@@H](O[C@@H]5O[C@H](CO)[C@@H](O)[C@H](O)[C@H]5O)C4(C)C)[C@]3(C)C(=O)C[C@]12C (stereo not given in full)
inactive: all assays above

COC(=O)C(CC1(OC(=O)C(C)C)c2ccccc2N2C(=O)C(C)(C)N(O)C21)n1cnc2ccccc2c1=O (stereo not given)
inactive: all assays above

CC1(C)COC(=O)[C@@H]1O[C@@H]1O[C@H](CO)[C@@H](O)[C@H](O)[C@H]1O
inactive: all assays above

C[C@@H]1O[C@@H](OC(=O)Cc2ccccc2)[C@H](O)[C@H](O)[C@H]1O
inactive: all assays above

C/C(=C\CC/C(C)=C/CC[C@]1(C)CCc2cc(O)cc(C)c2O1)CC/C=C(\C)C(=O)O
inactive: all assays above

CC(C)CC(NC(=O)OCc1ccccc1)C(=O)NC(CC(C)C)C(=O)NC(CCC(=O)O)C(=O)Nc1ccc2ccccc2c1 (stereo not drawn) (Cbz-Leu-Leu-Glu-βNA; configuration not given here)
inactive: all assays above

Cc1ccc(-c2c(-c3nn(C)c4ncnc(N5CC[C@H](N6CCCCC6)C5)c34)cnn2C)cc1
inactive: all assays above

COCc1c(O)c(C(=O)O)c(C)c2c1OC(=O)c1c(C)cc(O)c(CO)c1O2
inactive: all assays above

CCC(=O)N1CCc2cc(OC)c(O)cc2C1
inactive: all assays above

CC[C@H](NC(=O)c1c(O)c(-c2ccccc2)nc2ccccc12)c1ccccc1
inactive: all assays above

C=C(C)C1Cc2c(ccc3c2OCC(c2ccc(O)cc2O)C3)O1 (stereo not given)
inactive: all assays above

CCc1nnc(NS(=O)(=O)c2ccc(NC(=S)NC(=O)/C=C/c3ccc(F)cc3)cc2)s1
inactive: all assays above

O=C(Nc1cc(-c2ccccc2)nn1-c1ccccc1)c1ccc([N+](=O)[O-])cc1
inactive: all assays above

COc1cc(Nc2nc3ccccc3nc2NS(=O)(=O)c2cccc(NC(=O)c3ccc(C)c(OC)c3)c2)cc(OC)c1
inactive: all assays above

CC1=C2C[C@@]3(C)[C@@H](CCC[C@@H]3C)C[C@@]2(O)OC1=O
inactive: all assays above

C[C@]1(OC(=O)/C=C/c2ccccc2)C[C@@H](O)[C@]2(O)C=CO[C@@H](O[C@@H]3O[C@H](CO)[C@@H](O)[C@H](O)[C@H]3O)[C@@H]21
inactive: all assays above

CC1(C)C2CC[C@@]34CC(CC[C@H]3[C@]2(C)CC[C@@H]1O[C@@H]1O[C@H](CO)[C@@H](O)[C@H](O)[C@H]1O)[C@](C)(O)C4 (stereo not given in full)
inactive: all assays above

CC(C/C=C/C(C)(C)O)C1CCC(C)(O)C(O)C1 (stereo not given)
inactive: all assays above
